Drawing on PubChem BioAssay (NCI), this text covers growth for nine compounds.

Compounds without any hit were thinned out: in the full panel of roughly 83,000, 20% have a hit.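 Cell lines were cultured in 96-well plates, exposed to a single compound concentration, and assessed for percent growth 48 hours later.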 A number with no mark means an inactive call. Active and inactive are the calls of the source. How the source made its calls: active means growth percent below 10; inactive means the rest.

Experiment in all cases: NCI-60 one-dose screen, 48 h (100 = growth as untreated, 0 = no growth, -100 = all killed)
What all share (conditions): 10 µM

In experiment [1] the test system is NCI-H23 lung.
Experiment [2] deals with NCI-H226 lung.
The subject of experiment [3] is NCI-H322M lung.
Experiment [4] concerns HOP-92 NSCLC.
Experiment [5] concerns NCI-H522 lung.
For experiment [6], the system named is A549/ATCC NSCLC.
Experiment [7] relates to 786-0 renal.
For experiment [8], the system named is COLO 205 colon.
In experiment [9] the test system is DU-145 prostate.
In experiment [10] the test system is K-562 leukemia.
Experiment [11] deals with MALME-3M melanoma.
Experiment [12] has as its system MDA-MB-231 breast.
Experiment [13] deals with RXF 393 renal.
The subject of experiment [14] is SF-268 CNS.
The subject of experiment [15] is SF-295 CNS.
Experiment [16] deals with SF-539 CNS.
The test system of experiment [17] is UACC-257 melanoma.
The test system of experiment [18] is M14 melanoma.
The subject of experiment [19] is NCI-H460 lung.
In experiment [20] the test system is HOP-62 NSCLC.

With `Cc1ncc(C#N)c(N)n1`, the growth is 99% in experiment [1]; 94.8% in experiment [2]; 89.1% in [3]; 87.1% in experiment [4]; 102% in experiment [5]; 106% in [6]. Also, the growth in experiment [7] was 96.4%; in experiment [8], 107%; in experiment [9] it was 114%; in experiment [10], 120%; in [11], 93.8%; in experiment [12], 98.9%. For the same compound, the growth was 89.6% in [13]; 107% in experiment [14]; 98% in experiment [15]; 105% in experiment [16]; 106% in experiment [17]; 95.9% in experiment [18].
With `O=C1N(C[P+](c2ccccc2)(c2ccccc2)c2ccccc2)CCCN1C[P+](c1ccccc1)(c1ccccc1)c1ccccc1`, the growth was 109% in experiment [1]; 102% in experiment [2]; 106% in experiment [3]; 79.5% in [4]; 108% in experiment [5]; 101% in experiment [6]. Also, the growth is 103% in experiment [7]; 117% in experiment [9]; 93.9% in experiment [10]; 103% in experiment [11]; 90.8% in experiment [12]; 113% in experiment [13]. Also, the growth in [14] is 115%; in [15], 96.4%; in experiment [16] it was 106%; in [17] it was 101%; in [18] it was 98.2%.
As to `CN(C)c1nc2c([nH]1)c(=O)n(C)c(=O)n2C`, the growth is 99.8% in experiment [1]; 81.2% in experiment [2]; 105% in [3]; 103% in [19]; 73.1% in experiment [5]; 92.2% in experiment [6]. In addition, the growth in experiment [7] was 105%; in experiment [9], 116%; in experiment [10], 96.5%; in experiment [11] it was 101%; in [12], 107%; in experiment [14], 105%. For the same compound, the growth in [15] is 104%; in experiment [16], 107%; in experiment [17], 87.8%; in experiment [18], 108%.
With `Cc1cc(OCCO)cc(C)c1Cl`, the growth in [1] is 106%; in experiment [2], 108%; in [20], 111%; in experiment [19] it was 114%; in experiment [4] it was 114%; in [5], 114%. Further, the growth in [6] is 104%; in [7], 97.3%; in [8], 123%; in experiment [9], 117%; in experiment [10] it was 118%; in [12], 114%. In addition, the growth in experiment [13] is 134%; in experiment [14], 109%; in experiment [15], 130%; in [16], 111%; in experiment [17] it was 110%; in experiment [18] it was 112%.
For the compound `CC12CC3CC1C(C(=O)O2)C3C(=O)O` (stereo not drawn), the growth in [1] was 96.8%; in [2], 105%; in experiment [20], 98.9%; in experiment [19], 108%; in experiment [4] it was 107%; in experiment [5], 96%. Besides, the growth in [6] was 96.3%; in [7] it was 108%; in experiment [8] it was 102%; in [9], 106%; in experiment [10], 95.6%; in experiment [11], 94.2%. The growth was 109% in [12]; 109% in [13]; 99.2% in experiment [14]; 101% in experiment [15]; 97.4% in experiment [16]; 92.1% in experiment [17]. The growth in experiment [18] was 117%.
For `O=[N+]([O-])c1cccc2nsnc12`, the growth in experiment [1] was 108%; in experiment [2], 93.9%; in experiment [20] it was 99.5%; in experiment [19], 103%; in [5], 103%; in experiment [6], 104%. Besides, the growth in experiment [7] is 114%; in experiment [8], 107%; in experiment [9], 114%; in experiment [10] it was 111%; in experiment [12], 112%; in [13] it was 118%. The growth in experiment [14] was 101%; in [16], 108%; in [17], 87.8%; in experiment [18], 101%.
On to `COC(=O)Nc1nc2ccc(C(=O)c3cccs3)cc2[nH]1`, for which the growth in [1] is 14.2%; in experiment [2], 0.146% (active); in experiment [19], 7.45% (active); in [4] it was 63.9%; in [6], 19.5%; in experiment [7] it was 19%. The growth was -40% (active) in experiment [8]; -1.55% (active) in experiment [9]; 36.2% in experiment [11]; 24% in experiment [12]; 44.9% in [13]; 36.9% in experiment [14]. Moreover, the growth was -9.66% (active) in experiment [15], 10.3% in [16], 56% in experiment [17] and 3.53% (active) in experiment [18].
As to `NC(=S)N/N=C/c1ccc(N)cc1`, the growth in experiment [1] was 89.5%; in experiment [3], 99.4%; in experiment [20] it was 97%; in experiment [19], 106%; in experiment [4] it was 89.1%; in experiment [5], 92.3%. In addition, the growth in experiment [6] was 76%; in [7], 99.9%; in experiment [8] it was 110%; in experiment [9] it was 108%; in experiment [10] it was 98.7%; in [11], 104%. Further, the growth was 97% in experiment [12]; 107% in experiment [13]; 97.1% in experiment [14]; 102% in experiment [15]; 103% in [16]; 82.9% in experiment [17]. The growth in [18] was 98.4%.
Regarding `CCOC(=O)CSc1c([N+](=O)[O-])ncn1C`, the growth in [1] is 95.6%; in experiment [2], 105%; in [20], 98.6%; in experiment [19], 104%; in experiment [4], 113%; in experiment [5], 99.9%. Further, the growth is 97.6% in experiment [6]; 111% in experiment [7]; 110% in experiment [8]; 105% in [9]; 109% in [10]; 80.4% in experiment [11]. Besides, the growth in [12] was 96.5%; in experiment [13] it was 103%; in experiment [14] it was 103%; in [15] it was 102%; in experiment [16], 94.3%; in experiment [17], 94.6%. Also, in [18], the growth was 94.1%.
